Source: the supplement of paper PMC10849652
Of roughly 7,900 targets only a part is listed; those with a hit were picked by preference. About 0.6% of all pairs of compound and target were hits.

Experiments:
Experiment in all cases: log2 fold change, soluble protein after heating vs DMSO (PISA); higher = thermal stabilisation; K562 cells, 10 uM, 30 min; active = over 0.2 and 3.5 SD of the protein, either way, in both replicates (recomputed)
IRAK-1-4 Inhibitor I = compound: C1COCCN1CCN2C3=CC=CC=C3N=C2NC(=O)C4=CC(=CC=C4)[N+](=O)[O-] [IRAK-1-4 Inhibitor I]
Method in brief: (§1)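 K562 cells at 2×10^6 cells/mL were given 10 μM compound for 30 min. Aliquots then went through 3 min of heating across 48°C-58°C, were pooled, and were extracted in PBS with 0.5% NP-40 at 4°C, and the supernatant after 21,000xg for 90 min was quantified by TMTpro 16plex LC-MS/MS with channel sums equalised. Thermal stability relative to control samples, from duplicates, is given as log2 fold change.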

ibrutinib = compound: C=CC(=O)N1CCC[C@@H](n2nc(-c3ccc(Oc4ccccc4)cc3)c3c(N)ncnc32)C1 [ibrutinib]
Method in brief: as §1

[1] = compound: CC(=O)c1cnc2ccc(-c3cc(Cl)c(O)c(Cl)c3)nc2c1N[C@H]1CC[C@H](CN(C)C)CC1
Method in brief: as §1

ralimetinib = compound: CC(C)(C)Cn1c(N)nc2ccc(-c3[nH]c(C(C)(C)C)nc3-c3ccc(F)cc3)nc21 [ralimetinib]
Method in brief: as §1

[2] = compound: CC(C)(O)CC(=O)NCCn1ccc2ncnc(Nc3ccc(Oc4cccc(C(F)(F)F)c4)c(Cl)c3)c21
Method in brief: as §1

[3] = compound: CC(C)C1=C2N=C(C=C(N2N=C1)NCC3=CC=CC=C3)NCCCCCCN
Method in brief: as §1

[4] = compound: CC(C)C[C@@H](C=O)NC(=O)[C@H](CC(C)C)NC(=O)[C@H](CC(C)C)NC(=O)OCc1ccccc1
Method in brief: as §1

pinometostat = compound: CC(C)N(C[C@H]1O[C@@H](n2cnc3c(N)ncnc32)[C@H](O)[C@@H]1O)[C@H]1C[C@@H](CCc2nc3cc(C(C)(C)C)ccc3[nH]2)C1 [pinometostat]
Method in brief: as §1

[5] = compound: CC1=C(C(CC(=O)N1)C2=CC=C(C=C2)C(F)(F)F)C(=O)NC3=C(C=C4C(=C3)C=NN4)F
Method in brief: as §1

[6] = compound: CC1=C(C2=C(C=C1)C(=O)C3=CC=CC=C3N2CCCN)C
Method in brief: as §1

Measured: log2 fold change

DHCR7 (UniProt Q9UBM7)
inactive: IRAK-1-4 Inhibitor I -0.045 | ibrutinib -0.091 | [1] -0.085 | ralimetinib 0.056 | [2] 0.067 | [3] -0.021 | [4] 0.011 | pinometostat 0.199 | [5] 0.037 | [6] 0.15

DYNC1I2 isoform 2 (UniProt Q13409)
inactive: IRAK-1-4 Inhibitor I 0.012 | ibrutinib 0.126 | [1] 0.106 | ralimetinib 0.055 | [2] -0.133 | [3] -0.105 | [4] 0.154 | pinometostat 0.023 | [6] -0.05

DNAH5 (UniProt Q8TE73)
UniProt Q8TE73, sequence (Q8TE73 whole entry, looked up): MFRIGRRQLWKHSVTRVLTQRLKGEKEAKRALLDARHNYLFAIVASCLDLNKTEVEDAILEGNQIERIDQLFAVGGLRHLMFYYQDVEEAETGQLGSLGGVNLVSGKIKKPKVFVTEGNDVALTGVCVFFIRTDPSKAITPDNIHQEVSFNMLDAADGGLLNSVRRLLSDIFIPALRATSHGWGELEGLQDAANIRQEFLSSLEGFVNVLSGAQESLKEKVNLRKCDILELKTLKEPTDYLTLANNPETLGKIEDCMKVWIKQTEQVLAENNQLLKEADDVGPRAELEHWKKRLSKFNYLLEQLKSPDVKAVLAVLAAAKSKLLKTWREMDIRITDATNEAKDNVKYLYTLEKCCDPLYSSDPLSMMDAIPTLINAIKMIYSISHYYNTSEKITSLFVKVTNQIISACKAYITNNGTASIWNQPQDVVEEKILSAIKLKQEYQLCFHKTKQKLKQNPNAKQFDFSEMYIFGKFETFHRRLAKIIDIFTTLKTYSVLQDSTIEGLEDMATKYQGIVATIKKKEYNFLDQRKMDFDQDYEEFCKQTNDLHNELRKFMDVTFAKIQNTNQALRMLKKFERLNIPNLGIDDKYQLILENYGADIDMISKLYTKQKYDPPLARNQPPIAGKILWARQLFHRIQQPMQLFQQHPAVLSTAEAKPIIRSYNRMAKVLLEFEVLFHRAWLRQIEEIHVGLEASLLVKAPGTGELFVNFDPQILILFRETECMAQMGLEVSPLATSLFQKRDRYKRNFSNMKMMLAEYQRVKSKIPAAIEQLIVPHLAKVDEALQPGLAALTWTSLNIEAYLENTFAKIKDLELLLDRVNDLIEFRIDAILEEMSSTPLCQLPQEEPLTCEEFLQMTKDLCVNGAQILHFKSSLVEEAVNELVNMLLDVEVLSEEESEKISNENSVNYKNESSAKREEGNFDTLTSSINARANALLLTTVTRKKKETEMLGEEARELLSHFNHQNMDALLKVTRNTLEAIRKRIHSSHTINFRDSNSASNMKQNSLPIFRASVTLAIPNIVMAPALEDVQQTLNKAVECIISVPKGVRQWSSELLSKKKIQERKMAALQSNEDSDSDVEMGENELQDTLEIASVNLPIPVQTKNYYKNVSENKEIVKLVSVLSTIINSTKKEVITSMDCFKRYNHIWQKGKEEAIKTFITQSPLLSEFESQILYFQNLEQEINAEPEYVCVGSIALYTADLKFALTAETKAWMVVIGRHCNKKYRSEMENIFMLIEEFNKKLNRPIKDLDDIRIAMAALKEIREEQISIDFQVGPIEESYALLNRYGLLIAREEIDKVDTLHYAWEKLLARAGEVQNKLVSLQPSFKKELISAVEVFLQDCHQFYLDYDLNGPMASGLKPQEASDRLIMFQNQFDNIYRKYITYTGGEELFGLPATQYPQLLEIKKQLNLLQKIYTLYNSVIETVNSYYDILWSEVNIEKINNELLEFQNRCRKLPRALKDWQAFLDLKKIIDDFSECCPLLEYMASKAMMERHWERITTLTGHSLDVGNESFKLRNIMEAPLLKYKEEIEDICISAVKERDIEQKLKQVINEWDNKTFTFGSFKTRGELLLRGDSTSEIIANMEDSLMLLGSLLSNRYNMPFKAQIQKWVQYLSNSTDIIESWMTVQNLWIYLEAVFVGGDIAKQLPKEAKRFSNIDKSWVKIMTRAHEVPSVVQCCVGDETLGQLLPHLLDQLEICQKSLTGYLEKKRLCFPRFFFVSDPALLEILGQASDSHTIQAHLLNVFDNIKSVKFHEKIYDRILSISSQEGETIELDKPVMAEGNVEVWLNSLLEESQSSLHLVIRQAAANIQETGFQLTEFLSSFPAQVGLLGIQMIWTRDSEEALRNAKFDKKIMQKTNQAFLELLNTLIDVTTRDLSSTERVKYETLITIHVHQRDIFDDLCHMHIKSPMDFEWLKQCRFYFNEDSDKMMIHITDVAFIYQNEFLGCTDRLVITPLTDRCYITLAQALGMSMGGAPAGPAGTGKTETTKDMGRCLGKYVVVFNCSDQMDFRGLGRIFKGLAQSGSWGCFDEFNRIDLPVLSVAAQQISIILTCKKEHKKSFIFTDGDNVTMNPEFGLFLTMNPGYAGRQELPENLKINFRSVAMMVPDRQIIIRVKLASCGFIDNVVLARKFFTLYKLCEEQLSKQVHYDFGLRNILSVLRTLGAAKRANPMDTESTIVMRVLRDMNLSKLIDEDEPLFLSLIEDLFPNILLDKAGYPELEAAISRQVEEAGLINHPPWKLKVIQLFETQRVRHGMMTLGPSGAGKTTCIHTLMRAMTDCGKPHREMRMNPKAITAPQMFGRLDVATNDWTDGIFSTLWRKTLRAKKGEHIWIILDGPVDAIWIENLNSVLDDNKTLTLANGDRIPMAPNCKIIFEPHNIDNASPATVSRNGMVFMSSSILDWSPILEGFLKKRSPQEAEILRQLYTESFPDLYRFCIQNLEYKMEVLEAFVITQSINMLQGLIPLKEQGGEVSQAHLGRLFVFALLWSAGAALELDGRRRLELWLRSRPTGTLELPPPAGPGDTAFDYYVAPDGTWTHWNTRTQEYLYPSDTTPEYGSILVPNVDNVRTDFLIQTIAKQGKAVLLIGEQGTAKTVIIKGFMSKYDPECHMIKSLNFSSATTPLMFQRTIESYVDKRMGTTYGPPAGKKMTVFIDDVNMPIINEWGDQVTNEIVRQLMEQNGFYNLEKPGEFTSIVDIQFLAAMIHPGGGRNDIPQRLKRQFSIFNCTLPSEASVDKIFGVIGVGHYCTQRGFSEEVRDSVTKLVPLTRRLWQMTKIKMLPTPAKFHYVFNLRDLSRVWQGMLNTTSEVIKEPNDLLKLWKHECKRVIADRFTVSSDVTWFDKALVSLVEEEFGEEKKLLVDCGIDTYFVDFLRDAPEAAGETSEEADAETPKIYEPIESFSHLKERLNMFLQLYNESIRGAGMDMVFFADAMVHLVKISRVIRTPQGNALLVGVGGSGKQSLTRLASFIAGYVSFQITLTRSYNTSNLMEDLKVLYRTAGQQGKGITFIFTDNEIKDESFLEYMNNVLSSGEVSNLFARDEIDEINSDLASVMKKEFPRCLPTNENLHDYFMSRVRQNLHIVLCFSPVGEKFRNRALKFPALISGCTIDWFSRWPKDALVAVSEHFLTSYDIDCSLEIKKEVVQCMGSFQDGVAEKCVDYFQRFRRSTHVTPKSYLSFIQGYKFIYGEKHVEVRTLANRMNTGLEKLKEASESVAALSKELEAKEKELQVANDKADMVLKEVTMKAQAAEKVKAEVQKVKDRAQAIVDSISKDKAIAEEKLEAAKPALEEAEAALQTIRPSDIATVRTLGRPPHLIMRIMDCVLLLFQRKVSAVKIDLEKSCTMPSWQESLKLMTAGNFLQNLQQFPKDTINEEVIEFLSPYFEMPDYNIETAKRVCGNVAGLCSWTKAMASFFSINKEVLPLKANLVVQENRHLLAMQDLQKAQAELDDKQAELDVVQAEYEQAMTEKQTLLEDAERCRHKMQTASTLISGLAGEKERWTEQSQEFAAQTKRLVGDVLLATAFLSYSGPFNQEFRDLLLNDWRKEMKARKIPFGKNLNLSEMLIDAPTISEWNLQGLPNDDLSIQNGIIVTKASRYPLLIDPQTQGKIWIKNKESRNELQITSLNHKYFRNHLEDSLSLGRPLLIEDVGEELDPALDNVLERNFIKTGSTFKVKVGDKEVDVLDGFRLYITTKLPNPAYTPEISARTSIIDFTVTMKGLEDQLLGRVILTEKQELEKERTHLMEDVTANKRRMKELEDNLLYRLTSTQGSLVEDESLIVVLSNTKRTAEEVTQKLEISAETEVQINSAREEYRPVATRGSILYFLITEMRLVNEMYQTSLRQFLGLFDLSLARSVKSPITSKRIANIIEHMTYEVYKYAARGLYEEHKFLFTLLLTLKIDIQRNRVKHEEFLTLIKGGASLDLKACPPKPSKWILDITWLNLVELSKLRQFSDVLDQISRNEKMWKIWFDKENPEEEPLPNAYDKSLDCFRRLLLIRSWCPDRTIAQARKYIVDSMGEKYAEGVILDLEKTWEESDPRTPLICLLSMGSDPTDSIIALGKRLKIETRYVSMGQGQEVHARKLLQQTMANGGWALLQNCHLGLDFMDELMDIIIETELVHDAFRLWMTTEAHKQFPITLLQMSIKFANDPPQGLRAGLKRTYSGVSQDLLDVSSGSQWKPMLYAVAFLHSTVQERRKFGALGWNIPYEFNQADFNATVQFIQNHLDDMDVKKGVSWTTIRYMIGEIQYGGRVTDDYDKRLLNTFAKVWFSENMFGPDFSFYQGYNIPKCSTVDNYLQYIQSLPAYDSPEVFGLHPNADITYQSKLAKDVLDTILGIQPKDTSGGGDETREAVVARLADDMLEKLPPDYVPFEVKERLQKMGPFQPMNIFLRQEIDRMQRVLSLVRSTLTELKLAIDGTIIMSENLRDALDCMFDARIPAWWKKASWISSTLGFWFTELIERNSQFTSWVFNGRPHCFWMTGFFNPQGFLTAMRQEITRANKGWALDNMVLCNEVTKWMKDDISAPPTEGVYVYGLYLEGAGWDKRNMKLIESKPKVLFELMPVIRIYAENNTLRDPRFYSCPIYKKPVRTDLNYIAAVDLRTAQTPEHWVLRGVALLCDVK
inactive: IRAK-1-4 Inhibitor I 0.074 | ibrutinib 0.039 | ralimetinib 0.004 | [2] 0.031 | [3] -0.09 | [4] 0.009 | pinometostat 0.055 | [5] -0.023 | [6] 0.106

EIF2AK1 (UniProt Q9BQI3)
active: [4] 0.279
inactive: IRAK-1-4 Inhibitor I -0.016 | ibrutinib 0.018 | [1] 0.035 | ralimetinib -0.011 | [2] 0.056 | [3] 0.023 | pinometostat 0.031 | [6] -0.114

CUTA isoform 2 (UniProt O60888)
UniProt O60888, sequence (O60888 whole entry, looked up): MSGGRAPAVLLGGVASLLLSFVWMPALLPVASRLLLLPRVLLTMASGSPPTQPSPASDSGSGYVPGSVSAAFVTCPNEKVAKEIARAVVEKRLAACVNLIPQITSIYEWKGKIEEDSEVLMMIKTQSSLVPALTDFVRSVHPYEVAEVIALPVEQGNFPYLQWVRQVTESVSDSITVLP
inactive: IRAK-1-4 Inhibitor I 0.074 | ibrutinib -0.018 | [1] 0.085 | ralimetinib -0.046 | [2] -0.104 | [3] 0.038 | [4] -0.09 | pinometostat -0.009 | [5] 0.005 | [6] 0.15

EZH2 isoform 2 (UniProt Q15910)
inactive: IRAK-1-4 Inhibitor I -0.247 | ibrutinib -0.114 | [1] 0.115 | [2] -0.041 | [3] -0.239 | pinometostat 0.068 | [6] -0.11

CYP24A1 (UniProt Q07973)
inactive: IRAK-1-4 Inhibitor I -0.162 | ibrutinib -0.044 | [1] 0.187 | ralimetinib 0.412 | [3] 0.069 | [4] 0.31 | pinometostat 0.276 | [5] 0.083 | [6] -0.089

DYNC1I2 isoform 5 (UniProt Q13409)
inactive: IRAK-1-4 Inhibitor I 0.022 | ibrutinib 0.016 | [1] 0.022 | ralimetinib 0.013 | [2] -0.003 | [3] 0.041 | [4] 0.062 | pinometostat -0.019 | [5] -0.015 | [6] -0.032

DNAH10 (UniProt Q8IVF4)
inactive: IRAK-1-4 Inhibitor I 0.004 | ibrutinib 0.018 | [2] -0.127 | [3] 0.162 | pinometostat -0.106 | [5] -0.154 | [6] -0.022

FADS1 (UniProt F5GYH4)
inactive: IRAK-1-4 Inhibitor I 0.02 | ibrutinib -0.093 | pinometostat 0.075 | [6] -0.097

EPHB4 (UniProt P54760)
inactive: ralimetinib 0.131 | [4] 0.241

F2RL3 (UniProt Q96RI0)
inactive: [1] 0.02 | ralimetinib -0.084 | [3] 0.081 | [4] 0.021 | [6] 0.1

DDX27 (UniProt Q96GQ7)
inactive: IRAK-1-4 Inhibitor I -0.037 | [1] 0.115 | ralimetinib 0.04 | [2] 0.106 | [3] -0.177 | [4] 0.104 | pinometostat 0.311 | [5] -0.344 | [6] -0.351

DENND10 (UniProt Q8TCE6)
inactive: ibrutinib 0.037 | [1] 0 | ralimetinib -0.003 | [2] -0.025 | [3] -0.119 | [4] 0.016 | [5] 0.059 | [6] -0.185

EEF1D isoform 3 (UniProt P29692)
inactive: [3] -0.27 | [6] 0.605

ELF1 (UniProt P32519)
active: [2] -0.567
inactive: IRAK-1-4 Inhibitor I -0.12 | [1] 0.143 | ralimetinib 0.186 | [3] -0.072 | [4] -0.076 | pinometostat 0.053 | [5] -0.22 | [6] -0.473

DDX46, A0A0C4DG89
inactive: [2] -0.123 | [5] -0.005

FAM160A2 isoform 2 (UniProt Q8N612)
inactive: IRAK-1-4 Inhibitor I 0.029 | ibrutinib -0.003 | ralimetinib -0.029 | [2] -0.326 | [4] 0.013 | pinometostat 0.004 | [5] -0.146 | [6] 0.102

CTNNBL1 (UniProt Q8WYA6)
inactive: ibrutinib 0.046

ELAC1 (UniProt Q9H777)
inactive: IRAK-1-4 Inhibitor I 0.028 | [1] 0.027 | [2] 0.027 | [3] 0.116 | pinometostat -0.129 | [5] -0.01

FAM135A (UniProt Q9P2D6)
inactive: [2] 0.009 | [3] 0.051 | [5] -0.002

EID1 (UniProt Q9Y6B2)
inactive: [2] 0.002 | [3] 0.05 | [5] 0.05 | [6] -0.281

DNAJC24 (UniProt Q6P3W2)
inactive: IRAK-1-4 Inhibitor I -0.035 | ibrutinib 0.011 | ralimetinib 0.058 | [2] 0.026 | [3] -0.037 | [4] 0.058 | pinometostat -0.019 | [5] 0.062 | [6] -0.023

ELOVL7 (UniProt A1L3X0)
UniProt A1L3X0, sequence (A1L3X0 whole entry, looked up): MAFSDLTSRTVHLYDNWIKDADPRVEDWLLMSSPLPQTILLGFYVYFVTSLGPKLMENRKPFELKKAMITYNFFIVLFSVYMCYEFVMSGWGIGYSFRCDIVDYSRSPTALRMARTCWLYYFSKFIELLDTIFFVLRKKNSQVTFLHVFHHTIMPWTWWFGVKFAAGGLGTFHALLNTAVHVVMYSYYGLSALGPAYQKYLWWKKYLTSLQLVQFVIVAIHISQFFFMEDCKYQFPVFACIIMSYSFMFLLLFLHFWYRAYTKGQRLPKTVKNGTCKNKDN
active: [3] -0.617
inactive: [1] 0.059 | [2] -0.177 | [6] 0.062

ELOVL5 isoform 2 (UniProt Q9NYP7)
inactive: ibrutinib -0.075 | [1] -0.032 | ralimetinib -0.058 | [2] -0.272 | [3] -0.348 | [4] -0.05 | [5] -0.027 | [6] 0.002

EEF2K (UniProt O00418)
inactive: ralimetinib 0.126 | [2] -0.047 | [3] -0.245 | [4] 0.169

DDB1 isoform 2 (UniProt Q16531)
inactive: ibrutinib -0.034 | [2] 0.078

DLK1 (UniProt P80370)
inactive: IRAK-1-4 Inhibitor I 0.023 | [2] -0.034 | pinometostat 0.099

DENND1A isoform 6 (UniProt Q8TEH3)
inactive: IRAK-1-4 Inhibitor I 0.121 | ibrutinib -0.003 | pinometostat -0.356 | [6] 0.113

EGR1 (UniProt P18146)
active: [1] -1.07
inactive: ibrutinib 0 | ralimetinib 0.042 | [2] 0.044 | [3] -0.452 | [4] 0.153 | [5] 0.188 | [6] -0.472

ERF (UniProt P50548)
inactive: [2] 0.093 | [3] 0.186 | [6] 0.094

DHRS13 (UniProt Q6UX07)
inactive: IRAK-1-4 Inhibitor I -0.275 | [1] -0.051 | ralimetinib 0.035 | [3] -0.007 | [4] 0.144 | pinometostat 0.224 | [5] -0.168 | [6] -0.085

FAM117B (UniProt Q6P1L5)
inactive: IRAK-1-4 Inhibitor I 0.238 | [1] -0.593 | ralimetinib -0.177 | [2] -0.255 | [3] 0.144 | [4] 0.016 | pinometostat -0.175 | [6] 0.037

EPHX2 (UniProt E5RI53)
inactive: ibrutinib 0.085 | [2] 0.071

EIF4G1 (UniProt Q04637)
inactive: [1] -0.334 | [6] 0.067

DCP2 (UniProt Q8IU60)
inactive: IRAK-1-4 Inhibitor I -0.372 | [1] -0.265 | ralimetinib 0.105 | [2] 0.147 | [4] 0.185 | pinometostat 0.038 | [6] -0.111

CWF19L2 (UniProt Q2TBE0)
inactive: IRAK-1-4 Inhibitor I 0.029 | [1] -0.075 | ralimetinib 0.014 | [3] 0.184 | [4] 0.02 | pinometostat 0.098 | [6] 0.106

EDRF1 (UniProt Q3B7T1)
inactive: ibrutinib 0.068 | ralimetinib 0.04 | [2] 0.048 | [3] 0.004 | [4] 0.066

DOP1A (UniProt Q5JWR5)
inactive: ibrutinib -0.093 | [2] -0.054 | [3] 0.092

CTSS (UniProt P25774)
inactive: IRAK-1-4 Inhibitor I -0.023 | ralimetinib -0.026 | [4] 0.12 | pinometostat -0.001 | [6] 0.316

EHBP1 (UniProt Q8NDI1)
inactive: [1] 0.018 | [6] -0.003

DHPS (UniProt M0R1T2)
inactive: ibrutinib 0.124

ENTPD7 (UniProt Q9NQZ7)
inactive: IRAK-1-4 Inhibitor I -0.146 | ibrutinib -0.013 | [2] 0.181 | [3] -0.043 | pinometostat -0.009 | [5] -0.022 | [6] -0.016

DNAJB1 (UniProt M0R128)
inactive: ibrutinib -0.077 | [6] 0.111

DEGS1 (UniProt O15121)
inactive: ibrutinib 0.049 | [1] 0.066 | [2] 0.013 | [3] 0.074 | [5] -0.118 | [6] 0.197

DERPC (UniProt P0CG12)
inactive: IRAK-1-4 Inhibitor I -0.077 | ibrutinib 0.004 | ralimetinib 0.017 | [3] -0.003 | [4] -0.029 | pinometostat 0.161 | [5] 0.066

DCAF4 (UniProt Q8WV16)
inactive: ralimetinib -0.026 | [2] -0.019 | [4] -0.042 | [5] 0.043

ENTR1 (UniProt Q96C92)
inactive: [3] -0.156
